# Results from PubChem BioAssay (Tox21).
# Results filed as inconclusive are left out. Where a call stands in place of a potency, no number is given. Activity calls are given as the source filed them. The call rests on the fitted dose curve; in most records, active means well fitted activation curve with a large enough effect in the repeat runs; inconclusive means weak or mixed curves; inactive means flat fitted curve, though single readings scatter.
# Assay: A CellTox Green Cytotoxicity Assay to monitor cytotoxicity in HepG2 cells - 24 hour (AID 1224878); further: nearly all actives have a fitted effect of over 45% in size
# Conditions: CellTox Green fluorescence; series mostly up to 76.8 µM
# Description: National Center for Advancing Translational Sciences [NCATS]
# NIH Chemical Genomics Center [NCGC]
# U.S. Environmental Protection Agency [EPA]
# National Institutes of Environmental Health Sciences [NIEHS]
# National Toxicology Program [NTP]
# Cell-based models are critical for drug discovery. Determining the natural cytotoxic effects resulting from test compounds is an essential research activity. A CellTox Green Cytotoxicity Assay to monitor cytotoxicity in real time of continues cell culture during 40 hours of the compound treatment was used to screen Tox21 10K library compounds in HepG2 cells. CellTox Green Cytotoxicity Assay is a nonlytic, homogeneous, biofluorescent method to measure cytotoxicity in cell culture after experimental manipulation. The assay system uses a proprietary asymmetric cyanine dye that is excluded from viable cells but preferentially stains the dead cell's DNA. […] Viable cells produce no appreciable increases in fluorescence. Therefore, the fluorescence signal produced by the binding interaction with dead cell DNA is proportional to cytotoxicity.
# The mixture of HepG2 cell suspension and reagents were dispensed at 600cells/6 ul/well in 1536-well tissue culture treated black solid bottom plates using a Multidrop dispenser. After the assay plates were incubated at a 37 C/5% CO2 incubator for 5 hours, 23 nL of compounds dissolved in DMSO, positive and negative controls was transferred to the assay plate by a pintool work station. The plates were incubated at 37 C for 40 hours. The fluorescence intensity were measured at 0h, 8h, 16h, 24h, 32h and 40h time points using ViewLux plate reader during compound treatment.
row,Structure (SMILES),Potency
1,C/C=C1\C(=O)C[C@H]2[C@@H]3CCC4=CC(=O)CC[C@]4(C)[C@H]3CC[C@]12C,inactive
2,O=[N+]([O-])c1ccc(CCO)cc1,inactive
3,CC(C)(C)C(=O)/C=C/c1ccc(Cl)cc1,inactive
4,Oc1cc(O)c2c(c1)O[C@H](c1ccc(O)c(O)c1)[C@H](O)C2,inactive
5,CNc1ncnc2nc[nH]c12,inactive
6,c1ccc(SCCSc2ccccc2)cc1,inactive
7,CC12CCC(CC1=O)C2(C)C (stereo not given),inactive
8,C=C(C)C(=O)NCCCN(C)C,inactive
9,CCCCCCC(CCCCCCCCCCC(=O)OCC(COC(C)=O)OC(C)=O)OC(C)=O (stereo not given),inactive
10,CCO[Si](C)(OCC)OCC,inactive
11,CCCCOCC(C)OCC(C)O (stereo not given),inactive
12,C=CCn1c(=O)n([C@@H]2O[C@H](CO)[C@@H](O)[C@H]2O)c2nc(N)[nH]c(=O)c21,inactive
13,COCc1ccc(COC)cc1,inactive
14,Cc1ccc(N)cc1[N+](=O)[O-],inactive
15,CC(C)CCCC(C)NCCC(C)C (stereo not given),inactive
16,CC(=O)OC(C)(C)C,inactive
17,COC(=O)CCCCCCCCC(=O)OC,inactive
18,CC(CCO)CCCC(C)(C)O (stereo not given),inactive
19,Cc1nccn1CC1CCc2c(c3ccccc3n2C)C1=O (stereo not given),inactive
20,OCC(CO)(CO)COCC(CO)(CO)CO,inactive

row,Structure (SMILES),Potency
1,Cc1ncc(CSSCc2cnc(C)c(O)c2CO)c(CO)c1O,inactive
2,CCN1CCCC(OC(=O)C(c2ccccc2)c2ccccc2)C1 (stereo not given),inactive
3,CCCC=O,inactive
4,CNC(=O)c1c(I)c(NC(=O)CCCCC(=O)Nc2c(I)c(C(=O)O)c(I)c(C(=O)NC)c2I)c(I)c(C(=O)O)c1I,inactive
5,CCC(C(=O)NC(N)=O)c1ccccc1 (stereo not given),inactive
6,C#CC(C)(O)CC(C)C (stereo not given),inactive
7,COC[C@H](c1ccc(C(F)(F)F)cc1)N1CCN(C2(C)CCN(C(=O)c3c(C)ncnc3C)CC2)C[C@H]1C,inactive
8,OCc1ccccn1,inactive
9,O=c1[nH]c2ccccc2c(=O)n1CCCl,inactive
10,NS(=O)(=O)c1cc2c(cc1Cl)NC(CSCc1ccccc1)=NS2(=O)=O,inactive
11,C(=C(c1ccccc1)c1ccccc1)c1ccccc1,inactive
12,CCOC(=O)Cn1c(=O)sc2cccc(Cl)c21,inactive
13,CC(=O)N[C@@H](CCC(N)=O)C(=O)O,inactive
14,COc1nc(C)nc(N)n1,inactive
15,COC(C(=O)O)c1ccccc1 (stereo not given),inactive
16,Nc1ccc2cc(S(=O)(=O)O)ccc2c1,inactive
17,CC(C)(O)c1ccccc1,inactive
18,C#CC(O)CCCCC (stereo not given),inactive
19,CC(C)CCCCCCN,inactive
20,CCCC(C)C(=O)O (stereo not given),inactive
